Assay results published in the supplement of paper PMC10849652.
Targets with a hit are over-represented here; the source holds about 7,900 in all. About 0.6% of all pairs of compound and target were hits.

What was measured:
Assay in all cases: log2 fold change, soluble protein after heating vs DMSO (PISA); higher = thermal stabilisation; K562 cells, 10 uM, 30 min; active = over 0.2 and 3.5 SD of the protein, either way, in both replicates (recomputed)
IRAK-1-4 Inhibitor I = compound: C1COCCN1CCN2C3=CC=CC=C3N=C2NC(=O)C4=CC(=CC=C4)[N+](=O)[O-] [IRAK-1-4 Inhibitor I]
Summary of the method: (§1)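 K562 cells (2×10^6 cells/mL) were treated with 10 μM compound for 30 min, and aliquots were heated for 3 min over 48°C-58°C. Pooled aliquots were extracted in PBS with 0.5% NP-40 at 4°C, and the supernatant after 21,000xg for 90 min was measured by TMTpro 16plex LC-MS/MS with channel sums equalised. Reported thermal stability, relative to control samples and from duplicates, is a log2 fold change.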

ibrutinib = compound: C=CC(=O)N1CCC[C@@H](n2nc(-c3ccc(Oc4ccccc4)cc3)c3c(N)ncnc32)C1 [ibrutinib]
Summary of the method: as §1

[1] = compound: CC(=O)c1cnc2ccc(-c3cc(Cl)c(O)c(Cl)c3)nc2c1N[C@H]1CC[C@H](CN(C)C)CC1
Summary of the method: as §1

ralimetinib = compound: CC(C)(C)Cn1c(N)nc2ccc(-c3[nH]c(C(C)(C)C)nc3-c3ccc(F)cc3)nc21 [ralimetinib]
Summary of the method: as §1

[2] = compound: CC(C)(O)CC(=O)NCCn1ccc2ncnc(Nc3ccc(Oc4cccc(C(F)(F)F)c4)c(Cl)c3)c21
Summary of the method: as §1

[3] = compound: CC(C)C1=C2N=C(C=C(N2N=C1)NCC3=CC=CC=C3)NCCCCCCN
Summary of the method: as §1

[4] = compound: CC(C)C[C@@H](C=O)NC(=O)[C@H](CC(C)C)NC(=O)[C@H](CC(C)C)NC(=O)OCc1ccccc1
Summary of the method: as §1

pinometostat = compound: CC(C)N(C[C@H]1O[C@@H](n2cnc3c(N)ncnc32)[C@H](O)[C@@H]1O)[C@H]1C[C@@H](CCc2nc3cc(C(C)(C)C)ccc3[nH]2)C1 [pinometostat]
Summary of the method: as §1

[5] = compound: CC1=C(C(CC(=O)N1)C2=CC=C(C=C2)C(F)(F)F)C(=O)NC3=C(C=C4C(=C3)C=NN4)F
Summary of the method: as §1

[6] = compound: CC1=C(C2=C(C=C1)C(=O)C3=CC=CC=C3N2CCCN)C
Summary of the method: as §1

Measured: log2 fold change

NFYC (UniProt Q13952)
Sequence of UniProt Q13952 (Q13952 whole entry, looked up): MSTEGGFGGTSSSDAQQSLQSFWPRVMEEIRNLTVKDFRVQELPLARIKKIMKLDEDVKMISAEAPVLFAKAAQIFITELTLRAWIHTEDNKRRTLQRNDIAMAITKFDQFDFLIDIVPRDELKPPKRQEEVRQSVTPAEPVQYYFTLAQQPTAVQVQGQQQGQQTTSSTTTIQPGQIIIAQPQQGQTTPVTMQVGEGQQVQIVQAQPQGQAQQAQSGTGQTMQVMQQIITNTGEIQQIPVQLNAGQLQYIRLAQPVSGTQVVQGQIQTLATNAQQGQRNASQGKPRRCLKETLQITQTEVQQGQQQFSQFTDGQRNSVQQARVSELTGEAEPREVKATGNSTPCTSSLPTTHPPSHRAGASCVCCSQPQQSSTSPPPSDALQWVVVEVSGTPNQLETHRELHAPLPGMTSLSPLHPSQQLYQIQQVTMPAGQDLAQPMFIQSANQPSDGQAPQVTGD
inactive: IRAK-1-4 Inhibitor I -0.023 | ibrutinib -0.042 | [1] -0.023 | ralimetinib -0.09 | [2] -0.046 | [3] 0.019 | [4] -0.061 | pinometostat -0.087 | [5] 0.046
active: [6] 0.332

NELFA (UniProt Q9H3P2)
inactive: IRAK-1-4 Inhibitor I -0.065 | ibrutinib 0 | [1] -0.357 | ralimetinib 0.02 | [2] -0.286 | [3] -0.054 | [4] -0.043 | pinometostat -0.02 | [5] -0.11 | [6] 0.252

OXR1 (UniProt Q8N573)
inactive: IRAK-1-4 Inhibitor I 0.048 | ibrutinib 0.016 | [1] -0.002 | ralimetinib -0.019 | [2] -0.035 | [3] -0.077 | [4] -0.004 | pinometostat 0.023 | [5] -0.008 | [6] 0.009

MNAT1 (UniProt P51948)
inactive: IRAK-1-4 Inhibitor I 0.025 | ibrutinib 0.03 | ralimetinib -0.044 | [2] 0.024 | [3] 0.062 | [4] -0.028 | pinometostat 0.022 | [5] -0.016 | [6] -0.027
active: [1] -0.221

NFATC2 (UniProt Q13469)
Sequence of UniProt Q13469 (Q13469 whole entry, looked up): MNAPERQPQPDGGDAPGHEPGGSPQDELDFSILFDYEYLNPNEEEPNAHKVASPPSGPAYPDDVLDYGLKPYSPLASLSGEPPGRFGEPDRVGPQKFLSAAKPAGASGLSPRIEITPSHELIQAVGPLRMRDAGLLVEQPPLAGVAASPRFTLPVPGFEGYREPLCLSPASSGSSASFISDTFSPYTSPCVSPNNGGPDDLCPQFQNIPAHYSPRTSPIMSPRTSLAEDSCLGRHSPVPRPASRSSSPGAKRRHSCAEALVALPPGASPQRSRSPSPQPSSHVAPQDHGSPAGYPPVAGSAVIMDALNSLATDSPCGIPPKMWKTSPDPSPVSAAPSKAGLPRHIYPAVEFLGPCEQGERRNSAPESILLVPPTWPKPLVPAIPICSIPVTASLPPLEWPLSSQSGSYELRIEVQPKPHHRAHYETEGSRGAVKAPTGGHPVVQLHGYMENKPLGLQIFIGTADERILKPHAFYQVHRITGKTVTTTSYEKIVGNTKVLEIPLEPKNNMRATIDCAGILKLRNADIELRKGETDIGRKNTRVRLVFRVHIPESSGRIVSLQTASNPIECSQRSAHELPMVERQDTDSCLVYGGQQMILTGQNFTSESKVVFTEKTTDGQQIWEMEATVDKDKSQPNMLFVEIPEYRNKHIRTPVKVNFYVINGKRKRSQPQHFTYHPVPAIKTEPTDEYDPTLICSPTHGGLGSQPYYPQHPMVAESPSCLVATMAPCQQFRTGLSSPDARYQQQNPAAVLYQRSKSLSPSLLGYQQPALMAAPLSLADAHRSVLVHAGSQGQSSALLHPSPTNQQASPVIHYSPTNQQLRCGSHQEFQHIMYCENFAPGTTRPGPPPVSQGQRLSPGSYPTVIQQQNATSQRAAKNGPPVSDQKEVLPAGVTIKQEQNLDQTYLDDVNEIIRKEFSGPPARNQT
inactive: IRAK-1-4 Inhibitor I -0.075 | ibrutinib -0.008 | ralimetinib -0.001 | [2] 0.011 | [3] -0.055 | [4] 0.099 | pinometostat 0.102 | [5] 0.013 | [6] -0.033
active: [1] -0.635

MSH3 (UniProt P20585)
active: [6] 0.27
inactive: IRAK-1-4 Inhibitor I -0.001 | ibrutinib -0.002 | [1] 0.054 | ralimetinib -0.053 | [2] 0.01 | [3] 0.068 | [4] 0.056 | pinometostat 0.043 | [5] 0.023

NAPG (UniProt Q99747)
inactive: IRAK-1-4 Inhibitor I -0.071 | ibrutinib -0.014 | [1] -0.067 | ralimetinib -0.012 | [2] -0.069 | [3] -0.248 | [4] 0.028 | pinometostat 0.016 | [5] 0 | [6] 0.016

MRPS25 (UniProt P82663)
inactive: IRAK-1-4 Inhibitor I -0.059 | ibrutinib 0.12 | [1] -0.021 | ralimetinib -0.007 | [2] 0.074 | [3] -0.071 | [4] 0.017 | pinometostat -0.018 | [5] -0.106 | [6] -0.091

NUDT1 (UniProt P36639)
inactive: IRAK-1-4 Inhibitor I 0.025 | [2] -0.263 | [4] -0.082 | pinometostat -0.017 | [5] -0.069 | [6] 0.074
active: ibrutinib 0.943 | [1] 0.816 | ralimetinib 1.69 | [3] 0.946

NELFB isoform 2 (UniProt Q8WX92)
inactive: IRAK-1-4 Inhibitor I -0.03 | ibrutinib -0.045 | [1] -0.144 | ralimetinib -0.067 | [2] -0.154 | [3] -0.112 | [4] 0.001 | pinometostat 0.022 | [5] 0.017 | [6] 0.042

MRPS22 (UniProt P82650)
inactive: IRAK-1-4 Inhibitor I -0.027 | ibrutinib 0.051 | [1] -0.02 | ralimetinib 0.017 | [2] -0.102 | [3] -0.11 | [4] 0.04 | pinometostat 0.007 | [5] -0.013 | [6] -0.175

NFATC3 (UniProt Q12968)
inactive: IRAK-1-4 Inhibitor I -0.116 | ibrutinib 0.01 | [2] -0.105 | [3] -0.209 | [4] 0.145 | pinometostat 0.053 | [5] 0.015 | [6] -0.036
active: [1] -0.406 | ralimetinib 0.386

NCKAP1 isoform 2 (UniProt Q9Y2A7)
Sequence of UniProt Q9Y2A7 (Q9Y2A7 whole entry, looked up): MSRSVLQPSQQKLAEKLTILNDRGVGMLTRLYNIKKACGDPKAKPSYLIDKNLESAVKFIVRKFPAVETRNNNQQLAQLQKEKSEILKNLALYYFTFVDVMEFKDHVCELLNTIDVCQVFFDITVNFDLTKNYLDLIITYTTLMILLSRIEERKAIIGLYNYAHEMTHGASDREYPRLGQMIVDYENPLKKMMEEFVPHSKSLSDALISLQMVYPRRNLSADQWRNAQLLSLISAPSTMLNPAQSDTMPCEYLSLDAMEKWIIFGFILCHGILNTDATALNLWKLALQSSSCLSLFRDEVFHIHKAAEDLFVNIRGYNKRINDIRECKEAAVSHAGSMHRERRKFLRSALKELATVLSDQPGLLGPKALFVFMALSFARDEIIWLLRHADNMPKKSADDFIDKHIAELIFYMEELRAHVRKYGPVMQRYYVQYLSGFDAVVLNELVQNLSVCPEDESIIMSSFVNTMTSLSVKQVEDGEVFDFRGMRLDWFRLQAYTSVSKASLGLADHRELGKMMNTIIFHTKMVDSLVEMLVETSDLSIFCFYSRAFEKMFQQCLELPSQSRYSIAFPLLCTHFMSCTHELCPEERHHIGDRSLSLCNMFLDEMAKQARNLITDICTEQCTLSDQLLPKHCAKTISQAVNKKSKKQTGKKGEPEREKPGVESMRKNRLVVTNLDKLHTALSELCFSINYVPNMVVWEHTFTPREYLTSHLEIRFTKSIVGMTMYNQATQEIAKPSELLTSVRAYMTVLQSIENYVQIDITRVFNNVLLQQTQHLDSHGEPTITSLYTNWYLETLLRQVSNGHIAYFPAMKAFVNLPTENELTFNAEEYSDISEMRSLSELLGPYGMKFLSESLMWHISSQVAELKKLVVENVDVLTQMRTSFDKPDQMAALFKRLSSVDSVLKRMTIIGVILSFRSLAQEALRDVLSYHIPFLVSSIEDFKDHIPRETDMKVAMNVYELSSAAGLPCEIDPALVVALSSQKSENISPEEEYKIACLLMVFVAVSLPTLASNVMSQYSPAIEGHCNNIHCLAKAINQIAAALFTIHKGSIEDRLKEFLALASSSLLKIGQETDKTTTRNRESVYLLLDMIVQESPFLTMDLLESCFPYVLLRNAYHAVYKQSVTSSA
inactive: IRAK-1-4 Inhibitor I 0 | ibrutinib 0.002 | [1] -0.063 | ralimetinib 0.07 | [2] -0.038 | [3] -0.047 | [4] -0.037 | pinometostat 0.01 | [5] 0.017 | [6] -0.009

NFATC2IP (UniProt Q8NCF5)
Sequence of UniProt Q8NCF5 (Q8NCF5 whole entry, looked up): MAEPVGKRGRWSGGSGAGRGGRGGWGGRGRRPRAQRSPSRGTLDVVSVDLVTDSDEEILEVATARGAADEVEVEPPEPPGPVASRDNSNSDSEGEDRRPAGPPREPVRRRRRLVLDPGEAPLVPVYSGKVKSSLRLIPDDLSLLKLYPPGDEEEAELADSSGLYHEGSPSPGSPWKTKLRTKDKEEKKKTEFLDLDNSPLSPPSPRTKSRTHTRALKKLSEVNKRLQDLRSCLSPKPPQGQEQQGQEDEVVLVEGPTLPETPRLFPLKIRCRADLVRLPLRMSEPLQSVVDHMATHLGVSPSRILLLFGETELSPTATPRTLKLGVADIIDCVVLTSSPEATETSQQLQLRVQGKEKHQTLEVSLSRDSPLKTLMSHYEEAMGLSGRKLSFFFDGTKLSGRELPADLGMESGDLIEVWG
inactive: IRAK-1-4 Inhibitor I -0.014 | ibrutinib -0.036 | [1] -0.051 | ralimetinib -0.003 | [2] -0.224 | [3] -0.161 | [4] -0.006 | pinometostat -0.032 | [5] 0.069 | [6] -0.022

NHLRC2 (UniProt Q8NBF2)
Sequence of UniProt Q8NBF2 (Q8NBF2 whole entry, looked up): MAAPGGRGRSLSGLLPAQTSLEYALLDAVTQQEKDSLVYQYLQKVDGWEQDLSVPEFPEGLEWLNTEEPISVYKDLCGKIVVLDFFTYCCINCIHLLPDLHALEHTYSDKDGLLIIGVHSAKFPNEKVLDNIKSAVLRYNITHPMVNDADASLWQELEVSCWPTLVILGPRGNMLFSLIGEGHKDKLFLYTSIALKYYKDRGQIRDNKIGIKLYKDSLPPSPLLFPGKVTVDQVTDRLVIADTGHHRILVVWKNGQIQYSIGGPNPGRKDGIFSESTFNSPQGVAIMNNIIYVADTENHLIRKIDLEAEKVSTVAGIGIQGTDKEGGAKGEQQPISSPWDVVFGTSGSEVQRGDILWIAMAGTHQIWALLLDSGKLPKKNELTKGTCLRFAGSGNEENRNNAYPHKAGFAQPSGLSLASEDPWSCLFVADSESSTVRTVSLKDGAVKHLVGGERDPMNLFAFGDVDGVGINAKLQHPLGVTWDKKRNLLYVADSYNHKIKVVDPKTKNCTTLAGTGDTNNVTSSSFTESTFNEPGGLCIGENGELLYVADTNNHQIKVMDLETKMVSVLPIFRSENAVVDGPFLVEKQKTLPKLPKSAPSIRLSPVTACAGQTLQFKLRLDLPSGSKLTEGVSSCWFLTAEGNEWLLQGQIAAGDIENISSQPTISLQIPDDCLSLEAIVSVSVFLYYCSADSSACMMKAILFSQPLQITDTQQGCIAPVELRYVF
inactive: IRAK-1-4 Inhibitor I 0.039 | ibrutinib 0.07 | [1] -0.02 | ralimetinib -0.122 | [2] -0.026 | [3] -0.124 | [4] 0.143 | pinometostat 0.013 | [5] 0.004 | [6] 0.023

MRPL34 (UniProt Q9BQ48)
active: [6] -0.51
inactive: IRAK-1-4 Inhibitor I -0.046 | ibrutinib 0.107 | [1] 0.092 | ralimetinib 0.164 | [2] 0.042 | [3] -0.137 | [4] 0.102 | pinometostat 0.196 | [5] 0.086

NDUFS7 (UniProt O75251)
inactive: IRAK-1-4 Inhibitor I 0.045 | ibrutinib -0.04 | [1] -0.016 | ralimetinib -0.1 | [2] -0.1 | [3] -0.086 | [4] 0.05 | pinometostat -0.03 | [5] -0.005 | [6] 0.043

NMD3 (UniProt Q96D46)
active: [6] -0.392
inactive: IRAK-1-4 Inhibitor I 0.001 | ibrutinib -0.046 | [1] 0.017 | ralimetinib -0.049 | [2] -0.104 | [3] -0.069 | [4] -0.141 | pinometostat -0.026 | [5] -0.064

MORF4L2 (UniProt Q15014)
inactive: IRAK-1-4 Inhibitor I -0.116 | ibrutinib 0.04 | [1] 0.047 | ralimetinib -0.01 | [2] 0.039 | [3] 0.052 | [4] 0.271 | pinometostat 0.092 | [5] 0.028 | [6] 0.005

NUP85 (UniProt Q9BW27)
Sequence of UniProt Q9BW27 (Q9BW27 whole entry, looked up): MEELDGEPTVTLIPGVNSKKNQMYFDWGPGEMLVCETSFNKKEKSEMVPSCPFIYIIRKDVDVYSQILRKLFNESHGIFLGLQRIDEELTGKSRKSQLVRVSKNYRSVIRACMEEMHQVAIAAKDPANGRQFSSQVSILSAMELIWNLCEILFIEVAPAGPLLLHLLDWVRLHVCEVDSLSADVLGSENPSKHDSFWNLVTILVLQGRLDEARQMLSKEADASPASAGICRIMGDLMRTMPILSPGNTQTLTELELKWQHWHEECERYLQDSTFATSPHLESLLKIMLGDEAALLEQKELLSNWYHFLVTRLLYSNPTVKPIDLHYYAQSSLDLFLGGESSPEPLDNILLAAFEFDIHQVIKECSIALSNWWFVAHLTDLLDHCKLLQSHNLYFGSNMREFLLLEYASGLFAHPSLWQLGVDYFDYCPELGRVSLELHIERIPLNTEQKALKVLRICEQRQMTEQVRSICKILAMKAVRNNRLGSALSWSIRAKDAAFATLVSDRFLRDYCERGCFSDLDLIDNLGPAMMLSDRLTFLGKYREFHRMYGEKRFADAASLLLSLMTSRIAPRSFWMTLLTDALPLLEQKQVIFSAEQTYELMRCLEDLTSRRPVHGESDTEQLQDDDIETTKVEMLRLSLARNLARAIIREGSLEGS
inactive: IRAK-1-4 Inhibitor I -0.011 | ibrutinib -0.027 | [1] -0.058 | ralimetinib -0.036 | [2] -0.013 | [3] -0.048 | [4] -0.026 | pinometostat -0.033 | [5] 0.04 | [6] 0.015

NECTIN2 (UniProt Q92692)
Sequence of UniProt Q92692 (Q92692 whole entry, looked up): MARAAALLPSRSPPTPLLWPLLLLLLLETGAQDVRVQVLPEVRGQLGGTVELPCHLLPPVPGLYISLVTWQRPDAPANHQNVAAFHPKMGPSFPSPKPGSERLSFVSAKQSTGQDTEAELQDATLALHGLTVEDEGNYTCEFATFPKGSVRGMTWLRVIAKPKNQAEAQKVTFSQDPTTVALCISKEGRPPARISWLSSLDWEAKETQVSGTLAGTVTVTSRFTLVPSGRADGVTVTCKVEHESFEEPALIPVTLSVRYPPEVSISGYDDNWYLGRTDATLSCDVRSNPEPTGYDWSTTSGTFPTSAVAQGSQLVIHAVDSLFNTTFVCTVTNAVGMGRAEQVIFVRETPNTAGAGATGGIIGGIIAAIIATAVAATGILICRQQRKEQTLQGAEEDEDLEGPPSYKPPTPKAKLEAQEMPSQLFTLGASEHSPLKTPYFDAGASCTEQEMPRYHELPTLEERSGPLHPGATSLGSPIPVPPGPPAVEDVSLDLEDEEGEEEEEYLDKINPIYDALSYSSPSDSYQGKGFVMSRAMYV
inactive: IRAK-1-4 Inhibitor I 0.025 | ibrutinib 0.02 | [1] -0.023 | ralimetinib -0.035 | [2] -0.03 | [3] 0.182 | [4] 0.024 | pinometostat 0.009 | [5] -0.015 | [6] 0

NDUFB10 (UniProt O96000)
inactive: IRAK-1-4 Inhibitor I 0.015 | ibrutinib 0.009 | [1] -0.001 | ralimetinib -0.057 | [2] -0.018 | [3] -0.11 | [4] 0.023 | pinometostat -0.018 | [5] 0 | [6] 0.009

NOB1 (UniProt Q9ULX3)
active: ralimetinib 0.288
inactive: IRAK-1-4 Inhibitor I -0.062 | ibrutinib -0.025 | [1] -0.083 | [2] -0.033 | [3] -0.15 | [4] 0.053 | pinometostat 0.068 | [5] 0.047 | [6] -0.031

MRPS27 isoform 2 (UniProt Q92552)
inactive: IRAK-1-4 Inhibitor I -0.116 | ibrutinib 0.019 | [1] -0.002 | ralimetinib 0.069 | [2] -0.104 | [3] -0.161 | [4] -0.011 | pinometostat -0.022 | [5] -0.021 | [6] -0.06

MTHFS (UniProt P49914)
inactive: IRAK-1-4 Inhibitor I -0.003 | ibrutinib -0.01 | [1] -0.009 | ralimetinib -0.09 | [2] -0.095 | [3] -0.009 | [4] 0.007 | pinometostat -0.03 | [5] -0.044 | [6] 0.031

MRPS5 (UniProt P82675)
inactive: IRAK-1-4 Inhibitor I -0.071 | ibrutinib 0.057 | [1] -0.019 | ralimetinib 0 | [2] -0.088 | [3] -0.083 | [4] 0.078 | pinometostat 0.056 | [5] -0.112 | [6] -0.207

MYH10 isoform 3 (UniProt P35580)
inactive: IRAK-1-4 Inhibitor I 0.024 | ibrutinib -0.022 | [1] -0.011 | ralimetinib -0.04 | [2] -0.069 | [3] -0.05 | [4] -0.001 | pinometostat -0.015 | [5] -0.019 | [6] -0.024
